rat GALR2 ag = agonists of rat galanin receptor 2 (GALR2). Galanin receptor type 2 (Rattus norvegicus), O08726. cell-based GALR2 agonist screen. activation, % at 10 µM. 16,000 tested, 0.5% active; in the data active = activation above about 15%
luminol inh ctr = counter-screen for Nox1 inhibitors: inhibitors of luminol chemiluminescence | HRP/luminol/H2O2 chemiluminescence counterscreen | inhibition, % at 6.7 µM | 16,000 tested, 0.4% active | AID 1823, 2009; note: reference of the scale not given here
Nox1 inh = inhibitors of human NADPH oxidase 1 (Nox1) | 16,000 tested, 0.81% active | Q9Y5S8 | inhibition, % at 6.7 µM | AID 1792, 2009 | HT29 cells, luminol chemiluminescence ROS
Each line names hits and unclear results; the compound was inactive in the other large screens. Compounds with a hit are over-represented: about 1.6% of the library has one in this group of screens. Cut-off read from the data, not from the text of the source, unless noted: active = inhibition above about 75%; inactive = the rest.

Cn1ncc2c(NNC(=O)c3cc(Cl)cc(Cl)c3)ncnc21	none
CCOC(=O)C1=C(Nc2ccc(OC(C)=O)cc2)C(=O)N(C(C)(C)C)C1	Nox1 inh 83.5
C/C(=N\O)c1ccc2c(c1)CCC2	none
Cc1onc(-c2ccccc2)c1C(=O)Oc1ccccc1N1CCOCC1	none
COc1ccc(-c2c(C#N)c(=O)[nH]c3c2c(C)nn3-c2ccccc2)cc1	none
NCCCCCCNC1=C(Cl)C(=O)c2ccccc2C1=O	none
COc1ccc(/C(C)=N/Nc2c([N+](=O)[O-])cc(C(F)(F)F)cc2[N+](=O)[O-])cc1CN1CCOCC1	none
Cc1cc(NC(=O)c2cnc3ccccc3n2)on1	none
COC(=O)c1ccc(S(=O)(=O)Nc2ccc(N3CCOCC3)cc2)n1C	Nox1 inh 91
CC(/C=C/c1ccccc1)=N\OC(=O)c1cccs1	none
Cc1nc(-c2ccccc2)sc1C(=O)NC(=O)c1ccccc1O	none
CSc1sc(C(N)=S)c(C)c1C(C)=O	none
COC(=O)c1sccc1NS(=O)(=O)c1ccc(C(=O)OC)n1C	none
O=C(Oc1ccccc1)c1cccnc1Oc1ccccc1	none
CN1CCN(c2ccc(NS(=O)(=O)c3cccc(C(F)(F)F)c3)cc2)CC1	Nox1 inh 93.7
CC1(C)c2cc(O)ccc2OC1N1CCOCC1 (configuration not stated)	luminol inh ctr 96.0, Nox1 inh 85.3
O=C1C=CC(=O)N1c1ccc2scnc2c1	none
COC(=O)c1sccc1OCc1nnc(-c2ccc(OC)cc2)o1	none
COc1cc2ncnc(NNS(=O)(=O)c3cc(C)c(Cl)cc3C)c2cc1OC	Nox1 inh 100.8
OC(CSc1nc2cccnc2s1)C(F)(F)F (configuration not stated)	none
S=C1NNC2(CCCCCCCCCCC2)NN1	none
Cc1ccc(N/C=C(\C#N)C(=O)c2cc(C(C)(C)C)on2)cc1	none
CN1c2ccccc2C(O)=C(C(=O)Nc2ccc(OC(F)(F)F)cc2)S1(=O)=O	none
N#CCCn1nccc1-c1ccccc1O	none
CC1CN(c2ccc(NC(=O)c3ccco3)cc2C(=O)O)CC(C)O1 (configuration not stated)	none
S=c1[nH]nc(CSc2nc(-c3ccccc3)cn2-c2ccccc2)n1-c1ccccc1	none
COc1cc(C=C2C(=O)OC(C)(C)OC2=O)ccc1OCc1ccccc1	none
CSCCC(NC(=O)c1ccc(C(F)(F)F)cc1)C(=O)N/N=C/c1cccs1 (configuration not stated)	none
O=C(Nc1ccc(Cl)cc1)Oc1ccccc1N1CCSCC1	Nox1 inh 92.1
Nn1c(-c2ccc(Cl)cc2)n[nH]c1=S	luminol inh ctr 99.1
O=C(Oc1ccccc1N1CCCCC1)c1ccco1	Nox1 inh 83
Cc1ccc(S(=O)(=O)N/N=C/c2ccc(N(C)C)cc2Cl)cc1	none
Cc1ccc2c(c1)CCCN2C(=O)CC(=O)N1CCCc2cc(C)ccc21	luminol inh ctr 77.5
O=C(CSc1ccccc1[N+](=O)[O-])NNC(=S)Nc1cccc(C(F)(F)F)c1	none
COc1cc([N+](=O)[O-])c(OC)cc1SCC(=O)NNC(=S)Nc1ccc(F)cc1	luminol inh ctr 83.0
Cn1c(-c2ccco2)n[nH]c1=S	none
O=C(CSC1=NCCCCC1)c1cccc([N+](=O)[O-])c1	none
NC(=O)C1CCN(S(=O)(=O)Cc2ccc(Cl)cc2)CC1	none
COc1ccc(/C=C(\C#N)C(=O)c2cc(C(C)(C)C)on2)cc1	rat GALR2 ag 21.4
O=C(NNc1c([N+](=O)[O-])cc(C(F)(F)F)cc1[N+](=O)[O-])c1ccccc1-n1cccc1	Nox1 inh 102.4
CCOC(=O)/C(C#N)=C/Nc1cccnc1Oc1ccc(C)c2c1CCC2	rat GALR2 ag 27.3
NC1=NNC(=O)/C1=C\c1cc([N+](=O)[O-])ccc1N1CCOCC1	rat GALR2 ag 25
O=S(=O)(c1ccc2c(c1)OCCCO2)N1CC=C(c2ccccc2)CC1	none
O=C(COc1ccc(SC(F)(F)F)cc1)NNC(=O)c1ccc(Cl)cc1	none
O=C1ON=C(c2ccccc2)/C1=C/c1ccc([N+](=O)[O-])s1	none
COc1ccc2c(c1)CCCN2Cc1c[nH]c2ccccc12	Nox1 inh 101.1
CC1CN(c2ccc(NS(=O)(=O)c3ccccc3)cc2C(=O)O)CC(C)O1 (configuration not stated)	Nox1 inh 83.8
O=C(NNc1nc(-c2cccs2)ns1)c1cccc(C(F)(F)F)c1	Nox1 inh 104
CSc1ncc(C#N)c(N)n1	none
O=C(CSc1nc2ccccc2c(=O)[nH]1)c1cc2ccccc2o1	none
COC(=O)c1cc(OC)c(OC)c(OC)c1N=C/C(C(C)=O)=C(/C)O	none
Cn1cccc1C1=C(C#N)C(c2c(Cl)cccc2Cl)C(C#N)=C(N)O1 (configuration not stated)	none
COc1ccc(/C=C2/C(=O)N(c3cccc(Cl)c3)N=C2C)cc1	none
O=C(c1ccc2c(c1)CCC2)C1CCC1	rat GALR2 ag 46.3
Cc1noc(NC(=O)NC(=O)c2cc(F)c(N(C)C)c(F)c2)c1C	rat GALR2 ag 35.7
Cc1nnsc1-c1onc(C)c1-c1nc(-c2ccc([N+](=O)[O-])o2)no1	none
NNC(=S)Nc1ccc(OCc2ccccc2)cc1	none
O=C(O)C1CCN(C(=O)c2ccc3nsnc3c2)CC1	none
S=c1[nH]nc(-c2ccc(Cl)cc2)n1-c1ccccc1	none

From PubChem BioAssay
